Activity calls are given as the source filed them. Rule for the calls: active = hit-call score of the fitted dose curve at least 0.9, where 1 is the maximum; inactive = score below 0.9.
Assays:
[1] = ATG_AP_2_CIS: Attagene CIS-FACTORIAL HepG2 Assay for human Activator Protein 2 (AP-2) (AID 2282932); settings: HepG2 AP-2 cis-reporter, Attagene transcription factor profiling; actives raise or lower the signal
Method in brief: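 HepG2 cells were transiently transfected with multiple cis-promoter reporter transcription units and dosed for 24 h. Reporter mRNA was measured by RT-PCR with capillary electrophoresis fluorescence; bidirectional fits relative to DMSO baseline.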

[2] = ATG_BRE_CIS: Attagene CIS-FACTORIAL HepG2 Assay for human Bone Morphogenetic Protein (BMP) Response Element (BRE) (AID 2282933); settings: HepG2 BMP response element reporter, Attagene transcription factor profiling; actives raise or lower the signal
Method in brief: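 Endogenous transcription factor activity read in transiently transfected HepG2 cells after 24 h chemical exposure. Bidirectional curve fitting against DMSO; readout is reporter transcript level by RT-PCR with capillary electrophoresis of labelled products.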

[3] = target: Transcription factor E2F1 (Homo sapiens) (UniProt Q01094); assay: ATG_E2F_CIS: Attagene CIS-FACTORIAL HepG2 Assay for human E2F Transcription Factor 1 (AID 2282935); settings: HepG2 Attagene cis-reporter, E2F reporter RNA transcripts; actives raise or lower the signal
Chain of Transcription factor E2F1 (Homo sapiens) (Q01094 whole entry, looked up): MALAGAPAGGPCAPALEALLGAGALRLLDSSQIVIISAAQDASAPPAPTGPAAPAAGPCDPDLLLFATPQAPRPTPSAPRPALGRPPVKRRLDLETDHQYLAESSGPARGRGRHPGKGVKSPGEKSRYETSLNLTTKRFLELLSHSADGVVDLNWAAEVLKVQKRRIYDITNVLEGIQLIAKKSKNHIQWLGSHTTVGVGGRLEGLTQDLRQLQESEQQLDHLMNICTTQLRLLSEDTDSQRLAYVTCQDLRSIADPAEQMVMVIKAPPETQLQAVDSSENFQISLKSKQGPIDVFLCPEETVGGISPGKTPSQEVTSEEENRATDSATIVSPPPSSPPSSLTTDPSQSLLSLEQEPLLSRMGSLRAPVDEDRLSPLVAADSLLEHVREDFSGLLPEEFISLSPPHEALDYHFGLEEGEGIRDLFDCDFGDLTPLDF
Method in brief: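 HepG2 cells transiently transfected with multiplexed cis-element reporter units, dosed for 24 h. Reporter mRNA measured by RT-PCR, 6-FAM primer-extension labeling, HpaI digestion and capillary electrophoresis; bidirectional fit versus DMSO baseline.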

[4] = ATG_E_Box_CIS: Attagene CIS-FACTORIAL HepG2 Assay for human Enhancer Box (E-box) (AID 2282936); settings: HepG2 E-box cis-reporter transcription, actives raise or lower the signal
Method in brief: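 HepG2 cells transiently transfected with multiplexed cis-element reporter units sensing endogenous transcription factor activity; 24 h compound exposure. Reporter mRNA measured by RT-PCR, 6-FAM primer extension, HpaI digestion and capillary electrophoresis; bidirectional fit versus DMSO.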

[5] = ATG_M_61_CIS: Attagene CIS-FACTORIAL HepG2 Assay for M61 Transcription Factor (Internal Marker) (AID 2282937); settings: HepG2 Attagene CIS-FACTORIAL M61 internal marker reporter; actives raise or lower the signal
Method in brief: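 Cells were transfected with reporter units under cis-regulatory promoters, treated with chemicals for 24 h, then lysed for RNA. Reporter transcripts were quantified by RT-PCR and capillary electrophoresis, and activity was fitted bidirectionally against DMSO.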

[6] = ATG_EGR_CIS: Attagene CIS-FACTORIAL HepG2 Assay for human Early Growth Response 1 (EGR1) (AID 2282938); settings: HepG2 Attagene CIS-FACTORIAL EGR reporter mRNA; actives raise or lower the signal
Method in brief: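 Endogenous TF activity in HepG2 liver cells was gauged through cis-promoter reporter constructs transiently transfected. After 24 h dosing, reporter mRNA was quantified by RT-PCR and capillary electrophoresis, and curves fitted in both directions versus DMSO.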

[7] = ATG_M_19_CIS: Attagene CIS-FACTORIAL HepG2 Assay for M19 Transcription Factor (Internal Marker) (AID 2282939); settings: HepG2 Attagene CIS-FACTORIAL M19 internal marker reporter; actives raise or lower the signal
Method in brief: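 Internal marker readout, fitted in both directions against DMSO, from HepG2 cells carrying transfected cis-element reporter constructs; RT-PCR and capillary electrophoresis of reporter mRNA after 24 h exposure.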

[8] = ATG_ERE_CIS: Attagene CIS-FACTORIAL HepG2 Assay for Estrogen Response Element (ERE) (AID 2282940); settings: HepG2 ERE cis-reporter, Attagene RNA transcript; actives raise or lower the signal
Method in brief: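 After 24 h compound treatment, RNA from transfected HepG2 cells was reverse-transcribed, reporter cDNA PCR-amplified, FAM-labelled, HpaI-cut and resolved by capillary electrophoresis. ERE-driven cis reporter transcripts reflect endogenous factors; gain or loss scored against DMSO.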

[9] = ATG_Ets_CIS: Attagene CIS-FACTORIAL HepG2 Assay for human Erythroblast Transformation Specific (ETS) (AID 2282941); settings: HepG2 ETS cis-reporter transcription, actives raise or lower the signal
Method in brief: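 Steps: transfect HepG2 with multiple reporter units; treat compound 24 h; isolate RNA, DNase-treat, reverse-transcribe; PCR-amplify, label with 6-FAM, digest with HpaI; separate by capillary electrophoresis. Activity fitted both directions versus DMSO.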

[10] = target: Hepatocyte nuclear factor 3-beta (Homo sapiens) (UniProt Q9Y261); assay: ATG_FoxA2_CIS: Attagene CIS-FACTORIAL HepG2 Assay for human Forkhead box A2 (FOXA2) (AID 2282942); settings: HepG2 cis-reporter transcription factor activity, 24 h; actives raise or lower the signal
Chain of Hepatocyte nuclear factor 3-beta (Homo sapiens) (Q9Y261 whole entry, looked up): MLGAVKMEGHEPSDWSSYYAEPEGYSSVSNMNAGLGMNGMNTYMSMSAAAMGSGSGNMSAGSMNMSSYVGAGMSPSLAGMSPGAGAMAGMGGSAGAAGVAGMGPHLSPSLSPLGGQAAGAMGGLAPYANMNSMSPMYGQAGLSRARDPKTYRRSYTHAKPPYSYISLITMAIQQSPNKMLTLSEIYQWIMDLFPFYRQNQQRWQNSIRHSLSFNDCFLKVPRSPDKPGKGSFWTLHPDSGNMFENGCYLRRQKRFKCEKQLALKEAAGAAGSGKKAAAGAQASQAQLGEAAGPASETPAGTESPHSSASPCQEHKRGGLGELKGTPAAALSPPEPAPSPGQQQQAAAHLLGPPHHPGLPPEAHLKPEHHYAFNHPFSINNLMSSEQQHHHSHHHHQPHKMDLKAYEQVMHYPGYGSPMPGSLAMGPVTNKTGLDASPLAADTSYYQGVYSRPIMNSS
Method in brief: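 Endogenous transcription factor activity was read in HepG2 cells carrying transiently transfected cis-promoter reporter units. After 24 h dosing, reporter mRNA was quantified by RT-PCR and capillary electrophoresis, and values fitted bidirectionally versus DMSO.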

[11] = ATG_FoxO_CIS: Attagene CIS-FACTORIAL HepG2 Assay for human Forkhead box O (FoxO) (AID 2282943); settings: HepG2 Attagene cis-reporter, FoxO element, mRNA; actives raise or lower the signal
Method in brief: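 HepG2 cells transiently transfected with cis-promoter-driven multiple reporter transcription units; 24 h after chemical dosing, reporter mRNA quantified by RT-PCR, fluorescent primer extension, HpaI digestion and capillary electrophoresis. Bidirectional fitting versus DMSO baseline.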

[12] = ATG_GATA_CIS: Attagene CIS-FACTORIAL HepG2 Assay for human GATA Binding Protein (AID 2282944); settings: HepG2 GATA cis-element reporter, Attagene multiplex mRNA; actives raise or lower the signal
Method in brief: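 Reporter transcripts from a GATA cis-regulated unit, among multiplexed reporters in transfected HepG2 cells, were measured by RT-PCR with capillary electrophoresis after 24 h dosing. Induction or loss scored relative to DMSO.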

[13] = ATG_GLI_CIS: Attagene CIS-FACTORIAL HepG2 Assay for human Zinc Finger Protein GLI1 (AID 2282945); settings: HepG2, Attagene cis-factorial reporter mRNA, GLI element; actives raise or lower the signal
Method in brief: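 HepG2 cells transiently transfected with cis-promoter multiplexed reporter units report endogenous transcription factor activity. After 24 h chemical exposure, reporter mRNA was quantified by RT-PCR, 6-FAM labelling, HpaI digestion and capillary electrophoresis, with bidirectional fitting against DMSO.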

[14] = target: Bile acid receptor (Homo sapiens) (UniProt Q96RI1); assay: ATG_IR1_CIS: Attagene CIS-FACTORIAL HepG2 Assay for human Nuclear Receptor Subfamily 1 Group H Member 4 (NR1H4), IR1 submotif (AID 2282946); settings: IR1 reporter transcription, actives raise or lower the signal
Chain of Bile acid receptor (Homo sapiens) (Q96RI1 whole entry, looked up): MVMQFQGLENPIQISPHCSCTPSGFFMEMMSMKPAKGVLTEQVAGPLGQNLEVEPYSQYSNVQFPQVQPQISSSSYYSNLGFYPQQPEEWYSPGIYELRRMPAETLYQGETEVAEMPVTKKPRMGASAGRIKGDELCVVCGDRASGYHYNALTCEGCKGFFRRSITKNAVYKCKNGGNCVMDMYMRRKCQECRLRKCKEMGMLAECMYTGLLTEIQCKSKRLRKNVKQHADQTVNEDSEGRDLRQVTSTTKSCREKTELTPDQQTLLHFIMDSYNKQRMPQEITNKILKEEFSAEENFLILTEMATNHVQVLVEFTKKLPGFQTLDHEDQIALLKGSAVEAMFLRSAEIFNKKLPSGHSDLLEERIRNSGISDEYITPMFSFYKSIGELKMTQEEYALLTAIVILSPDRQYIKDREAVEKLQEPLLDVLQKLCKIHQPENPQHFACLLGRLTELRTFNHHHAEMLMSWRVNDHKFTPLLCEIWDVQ
Method in brief: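 Transient MRTU transfection, HepG2; 24 h dosing; RNA → RT-PCR → 6-FAM primer extension → HpaI digest → capillary electrophoresis fluorescence. Gain/loss of signal fitted relative to DMSO.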

[15] = ATG_GRE_CIS: Attagene CIS-FACTORIAL HepG2 Assay for human Glucocorticoid Response Elements (GRE) (AID 2282947); settings: HepG2 GRE cis-reporter, Attagene multiplex mRNA; actives raise or lower the signal
Method in brief: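 HepG2 cells transiently transfected with multiple cis-promoter reporter units measure endogenous TF activity; 24 h compound exposure. Reporter mRNA quantified by RT-PCR, FAM labelling, HpaI digestion and capillary electrophoresis; bidirectional fit vs DMSO baseline.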

[16] = ATG_ISRE_CIS: Attagene CIS-FACTORIAL HepG2 Assay for human Interferon Regulatory Factor 1 (IRF1) binding to an Interferon-Stimulated Response Element (ISRE) (AID 2282948); settings: HepG2 ISRE cis-reporter (Attagene), mRNA transcription readout; actives raise or lower the signal
Method in brief: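 Transfected HepG2 (multiple reporter transcription units, cis elements) dosed 24 h. RNA → oligo(dT) RT → PCR → 6-FAM primer extension → HpaI → CE. DMSO = negative control/baseline.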

[17] = ATG_M_32_CIS: Attagene CIS-FACTORIAL HepG2 Assay for M32 Transcription Factor (Internal Marker) (AID 2282949); settings: HepG2 Attagene cis-factorial M32 reporter, mRNA; actives raise or lower the signal;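 note: background control marker of the multiplexed CIS panel rather than a real target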
Method in brief: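 Internal background marker read-out: RT-PCR/capillary electrophoresis fluorescence of reporter transcripts from transiently transfected HepG2 cells after 24 h chemical exposure. Activity fitted bidirectionally relative to DMSO negative control.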

[18] = ATG_M_06_CIS: Attagene CIS-FACTORIAL HepG2 Assay for M06 Transcription Factor (Internal Marker) (AID 2282950); settings: HepG2 Attagene CIS-FACTORIAL M06 internal marker reporter; actives raise or lower the signal
Method in brief: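 Serves as a background control readout. Transfected HepG2 exposed to compounds for 24 h, then reporter transcripts quantified by fluorescent RT-PCR and capillary electrophoresis. Both directions fitted against DMSO baseline.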

[19] = target: Retinoic acid receptor alpha (Homo sapiens) (UniProt P10276); assay: ATG_DR5_RAR_CIS: Attagene CIS-FACTORIAL HepG2 Assay for human Retinoic Acid Receptor Alpha (RARE), DR5 submotif (AID 2282934); settings: HepG2 Attagene cis-factorial RARE DR5 reporter, mRNA; actives raise or lower the signal;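 for AC50: reporter responds to endogenous RAR alpha beta and gamma in HepG2 not RARA alone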
Chain of Retinoic acid receptor alpha (Homo sapiens) (P10276 whole entry, looked up): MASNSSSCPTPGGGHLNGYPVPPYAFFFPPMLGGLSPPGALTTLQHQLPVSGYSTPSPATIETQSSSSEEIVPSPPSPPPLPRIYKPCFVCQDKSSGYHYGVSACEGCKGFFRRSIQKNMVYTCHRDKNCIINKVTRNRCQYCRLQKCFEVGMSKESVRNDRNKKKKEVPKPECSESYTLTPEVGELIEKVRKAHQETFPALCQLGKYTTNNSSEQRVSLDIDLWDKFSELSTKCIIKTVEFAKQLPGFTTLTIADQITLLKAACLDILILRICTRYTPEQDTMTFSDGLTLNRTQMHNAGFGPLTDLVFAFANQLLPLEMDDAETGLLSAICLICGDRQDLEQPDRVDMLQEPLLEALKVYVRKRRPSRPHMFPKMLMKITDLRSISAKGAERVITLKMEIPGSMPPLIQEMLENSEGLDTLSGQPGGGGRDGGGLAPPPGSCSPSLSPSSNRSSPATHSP
Method in brief: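 HepG2 cells transiently transfected with multiplexed reporter units under cis (DR5 RARE) promoters, so endogenous transcription factor activity is measured. After 24 h compound exposure, reporter mRNA is quantified by RT-PCR with fluorescent labelling and capillary electrophoresis; bidirectional fitting versus DMSO.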

Measured: AC50

CC(=[OH+])/C=C(/C)[O-].CC(=[OH+])/C=C(/C)[O-].CC(=[OH+])/C=C(/C)[O-].[Al]
inactive: [1] | [2] | [3] | [4] | [5] | [6] | [7] | [8] | [9] | [10] | [11] | [12] | [13] | [14] | [15] | [16] | [17] | [18]

Cc1ccccc1N
inactive: [1] | [2] | [3] | [4] | [5] | [6] | [9] | [10] | [11] | [12] | [13] | [16] | [17] | [18]

CC12CC1(C)C(=O)N(c1cc(Cl)cc(Cl)c1)C2=O (stereo unspecified)
inactive: [1] | [2] | [3] | [4] | [5] | [6] | [9] | [10] | [11] | [12] | [13] | [15] | [16] | [17] | [18]

CC(C)(c1ccccc1)c1ccc(O)c(C(C)(C)c2ccccc2)c1
inactive: [2] | [3] | [5] | [7] | [9] | [10] | [12] | [13] | [15] | [16] | [17] | [18]
active: [19] 2850 nM | [4] 16900 nM | [6] 9290 nM | [8] 5860 nM | [11] 15200 nM | [14] 2780 nM

BrCCBr
inactive: [2] | [19] | [3] | [4] | [5] | [6] | [8] | [9] | [10] | [11] | [12] | [13] | [15] | [16] | [17] | [18]

CCCCOCCOC(C)=O
inactive: [2] | [3] | [4] | [5] | [6] | [7] | [8] | [9] | [10] | [11] | [12] | [13] | [14] | [15] | [16] | [17] | [18]

C[C@H]1O[C@@H](O[C@H]2[C@@H](O)C[C@H](O[C@H]3[C@@H](O)C[C@H](O[C@H]4CC[C@@]5(C)[C@H](CC[C@@H]6[C@@H]5CC[C@]5(C)[C@@H](C7=CC(=O)OC7)CC[C@]65O)C4)O[C@@H]3C)O[C@@H]2C)C[C@H](O)[C@@H]1O
inactive: [2] | [3] | [4] | [5] | [7] | [8] | [10] | [13] | [14] | [17] | [18]
active: [1] 141 nM | [6] 650 nM | [9] 56.4 nM | [11] 472 nM | [12] 131 nM | [15] 123 nM | [16] 254 nM

CCOP(=O)(CN(CCO)CCO)OCC
inactive: [2] | [19] | [3] | [4] | [5] | [6] | [7] | [8] | [9] | [10] | [11] | [12] | [13] | [15] | [16] | [17] | [18]

O=[N+]([O-])c1ccc2c3c(cccc13)CC2
inactive: [1] | [2] | [19] | [3] | [4] | [5] | [6] | [8] | [9] | [10] | [11] | [12] | [13] | [14] | [15] | [16] | [17] | [18]

— PubChem BioAssay (EPA / NIEHS)
